According to PubChem BioAssay (NCI):
Compounds without any hit were thinned out: in the full panel of roughly 83,000, 20% have a hit.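 Growth was measured after 48 h exposure to one concentration of compound in 96-well plates. Values under 10 count as active.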 A number with no mark means an inactive call. The source made the active and inactive calls.

What follows are compounds tested on NCI-H226 lung (assay: NCI-60 one-dose screen, 48 h (100 = growth as untreated, 0 = no growth, -100 = all killed)). Conditions: 10 µM unless noted.

Compound	growth
Cc1ccc(-c2onc3c(=O)[nH]nc(-c4ccccc4)c23)cc1	61.6%
O=C1CSC(=S)N1CCc1ccc(O)cc1	108%
CNC(=O)c1cc(Oc2ccc(NC(=O)Nc3ccc(Cl)c(OC(F)(F)F)c3)c(F)c2)ccn1	31.5%
N#C/C(=C\c1ccc(-c2ccc(Cl)c(Cl)c2)o1)c1nc(-c2ccco2)cs1	81.5%
O=S(=O)(Nc1ccc(OC(F)F)cc1)c1ccc(-c2cnc(C3CC3)o2)cc1	74.1%
O=C1Nc2cc(-c3ccc(O)cc3)ccc2/C1=C/c1ccc[nH]1	3.63% (active)
CON1C(=O)CC[C@]2(C)[C@H]3CC[C@@H]4C([C@@]5(C)CCC(=O)O5)CC[C@@]4(C)[C@]3(C)CC[C@H]2C1(C)C (stereo partly drawn)	94.9%
Cn1cc(C(=O)c2nc(-c3c[nH]c4ccc(Br)cc34)no2)c2cc(F)ccc21	81.5%
COc1ccc(-n2nc(C)c3c(Nc4ccc(NC(=O)Nc5cccc(C(F)(F)F)c5)cc4)ncnc32)cc1	34.1%
CC(C)C1=C[C@@]23CC[C@@H]4[C@](C)(CCC[C@@]4(C)C(=O)N4CCCNCC4)[C@H]2C[C@@H]1[C@H]1C(=O)CCC(=O)[C@H]13	101%
C#CCOc1ccc2ncnc(N3CCC(NC(=O)CCl)CC3)c2c1	2.28% [8.25 µM] (active)
Cc1ccc(NC(=O)/C=C/c2ccccc2)c(C(N)=O)c1	68.2%
COc1ccc(/C=C\c2cc(OC)c(OC)c(OC)c2)cc1OC(=O)c1cccc(Cn2cc(CCOC(=O)[C@H](N)Cc3cn(C)c4ccccc34)nn2)c1	19.8%
